Assay in all cases: DAPPL (digital affinity profiling via proximity ligation, sequencing); 10 mM Tris-HCl pH 7.5, 50 mM NaCl, 1 mM DTT, 4% glycerol, room temperature, 30 min; GST-TFs on glutathione beads, 16-mer random dsDNA library, 0.1% formaldehyde crosslink after washing; high values mean tight binding
For one assay, the target named is T1, FEV (Homo sapiens, UniProt Q99581 1-238).
T1 sequence: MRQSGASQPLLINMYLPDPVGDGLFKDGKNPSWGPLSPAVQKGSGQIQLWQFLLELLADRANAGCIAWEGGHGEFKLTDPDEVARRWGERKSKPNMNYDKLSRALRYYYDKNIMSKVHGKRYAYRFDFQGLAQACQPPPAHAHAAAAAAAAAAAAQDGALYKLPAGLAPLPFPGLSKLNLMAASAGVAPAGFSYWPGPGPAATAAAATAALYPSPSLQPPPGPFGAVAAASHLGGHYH
As to conditions: protein: recombinant; tags: N-terminal GST; dsDNA, one strand shown. The gist of the method: (§1)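 In yeast, human transcription factors were expressed with a GST fusion, then pulled down on glutathione beads and given DNA barcodes. Pooled with a tag-only sample, they were exposed to 200 nmole of a 16-mer random double-stranded DNA library (Tris/NaCl/DTT/glycerol buffer, room temperature, 30 min), washed, crosslinked with 0.1% formaldehyde, proximity-ligated using BsaI/T4 ligase for 1 h at 37 °C, PCR-amplified and read on an Illumina NextSeq500. Each hexamer's frequency of reads for a factor, divided by the matching frequency for the tag-only sample, gives the binding signal.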

The target of a further assay is ETV5 (Homo sapiens, UniProt P41161 1-510). As to conditions: protein: recombinant; tags: N-terminal GST; dsDNA, one strand shown. The gist of the method: as §1
Another assay addresses HSF1 (Homo sapiens, UniProt Q00613 1-529). As to conditions: protein: recombinant; tags: N-terminal GST; chain copies: 3; dsDNA, one strand shown. The gist of the method:
as §1

In another assay the target is T2, SPIC (Homo sapiens, UniProt Q8N5J4 1-248).
T2 sequence: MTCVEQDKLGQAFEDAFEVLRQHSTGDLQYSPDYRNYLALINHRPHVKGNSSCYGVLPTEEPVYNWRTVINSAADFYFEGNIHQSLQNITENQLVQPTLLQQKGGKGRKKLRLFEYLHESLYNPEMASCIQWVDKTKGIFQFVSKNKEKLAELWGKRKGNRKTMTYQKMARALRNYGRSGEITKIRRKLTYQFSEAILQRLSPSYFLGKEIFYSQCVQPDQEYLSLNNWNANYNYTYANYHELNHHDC
As to conditions: protein: recombinant; tags: N-terminal GST; dsDNA, one strand shown. The gist of the method: as §1

For another assay, the target named is ELF4 (Homo sapiens, UniProt Q99607 1-663). As to conditions: protein: recombinant; tags: N-terminal GST; dsDNA, one strand shown. An outline of the steps:
as §1

Another assay concerns the target T3, ELK4 (Homo sapiens, UniProt P28324-2 1-405).
T3 sequence: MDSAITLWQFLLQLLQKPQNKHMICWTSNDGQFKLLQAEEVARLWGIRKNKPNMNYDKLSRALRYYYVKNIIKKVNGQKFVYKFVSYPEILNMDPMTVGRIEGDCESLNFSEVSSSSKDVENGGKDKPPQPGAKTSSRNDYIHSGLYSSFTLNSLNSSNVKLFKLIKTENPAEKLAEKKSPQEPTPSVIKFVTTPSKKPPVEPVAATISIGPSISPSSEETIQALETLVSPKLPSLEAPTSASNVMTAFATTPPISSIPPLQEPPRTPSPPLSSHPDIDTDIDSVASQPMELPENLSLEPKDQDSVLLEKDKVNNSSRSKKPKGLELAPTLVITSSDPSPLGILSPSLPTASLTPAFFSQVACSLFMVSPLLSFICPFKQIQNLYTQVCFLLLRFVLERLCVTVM
As to conditions: protein: recombinant; tags: N-terminal GST; dsDNA, one strand shown. An outline of the steps: as §1

For a further assay, the target named is T4, ETV2 (Homo sapiens, UniProt O00321 1-342).
T4 sequence: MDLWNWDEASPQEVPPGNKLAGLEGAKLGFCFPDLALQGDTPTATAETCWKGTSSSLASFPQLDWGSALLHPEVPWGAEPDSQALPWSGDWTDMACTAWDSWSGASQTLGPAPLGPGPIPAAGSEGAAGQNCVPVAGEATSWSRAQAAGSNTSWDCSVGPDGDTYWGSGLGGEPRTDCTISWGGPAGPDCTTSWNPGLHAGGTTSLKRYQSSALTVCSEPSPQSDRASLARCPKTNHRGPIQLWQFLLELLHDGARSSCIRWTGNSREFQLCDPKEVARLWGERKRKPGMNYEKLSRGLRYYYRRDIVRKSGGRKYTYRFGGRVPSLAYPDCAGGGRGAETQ
As to conditions: protein: recombinant; tags: N-terminal GST; dsDNA, one strand shown. The gist of the method: as §1

For the next assay, the target named is T5, ELF3 (Homo sapiens, UniProt P78545 1-371).
T5 sequence: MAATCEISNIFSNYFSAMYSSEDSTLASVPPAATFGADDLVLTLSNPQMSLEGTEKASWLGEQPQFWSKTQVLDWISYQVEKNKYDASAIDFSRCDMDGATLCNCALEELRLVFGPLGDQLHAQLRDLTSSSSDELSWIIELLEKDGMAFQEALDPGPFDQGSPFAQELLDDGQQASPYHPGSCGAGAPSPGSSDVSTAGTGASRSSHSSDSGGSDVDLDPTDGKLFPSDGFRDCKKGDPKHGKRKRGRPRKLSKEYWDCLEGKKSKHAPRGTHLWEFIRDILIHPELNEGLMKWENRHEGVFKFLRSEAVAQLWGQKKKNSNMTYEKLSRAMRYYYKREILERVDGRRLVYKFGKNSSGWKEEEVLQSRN
As to conditions: protein: recombinant; tags: N-terminal GST; dsDNA, one strand shown. An outline of the steps: as §1

The target of the next assay is CRX (Homo sapiens, UniProt O43186 1-299). As to conditions: protein: recombinant; tags: N-terminal GST; dsDNA, one strand shown. An outline of the steps: as §1
Another assay addresses ETV1 (Homo sapiens, UniProt P50549 1-477). As to conditions: protein: recombinant; tags: N-terminal GST; dsDNA, one strand shown. The gist of the method: as §1
In a further assay the target is T6, ERF (Homo sapiens, UniProt P50548 1-548).
T6 sequence: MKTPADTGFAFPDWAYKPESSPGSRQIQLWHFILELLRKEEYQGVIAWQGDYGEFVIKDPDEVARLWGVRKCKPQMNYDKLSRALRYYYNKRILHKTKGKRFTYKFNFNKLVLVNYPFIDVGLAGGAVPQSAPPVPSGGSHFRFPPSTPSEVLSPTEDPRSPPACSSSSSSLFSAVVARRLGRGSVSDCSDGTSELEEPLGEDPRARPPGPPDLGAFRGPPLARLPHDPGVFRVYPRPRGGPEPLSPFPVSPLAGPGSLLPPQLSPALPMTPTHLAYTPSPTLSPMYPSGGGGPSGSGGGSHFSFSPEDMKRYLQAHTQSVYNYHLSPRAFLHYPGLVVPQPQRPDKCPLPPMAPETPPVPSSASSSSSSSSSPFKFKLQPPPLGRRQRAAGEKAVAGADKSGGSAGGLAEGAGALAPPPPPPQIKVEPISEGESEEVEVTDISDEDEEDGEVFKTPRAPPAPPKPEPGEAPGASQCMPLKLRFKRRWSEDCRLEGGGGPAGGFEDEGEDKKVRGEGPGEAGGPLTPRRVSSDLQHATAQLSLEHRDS
As to conditions: protein: recombinant; tags: N-terminal GST; dsDNA, one strand shown. An outline of the steps:
as §1

The next assay deals with T7, ETV3L (Homo sapiens, UniProt Q6ZN32 1-361).
T7 sequence: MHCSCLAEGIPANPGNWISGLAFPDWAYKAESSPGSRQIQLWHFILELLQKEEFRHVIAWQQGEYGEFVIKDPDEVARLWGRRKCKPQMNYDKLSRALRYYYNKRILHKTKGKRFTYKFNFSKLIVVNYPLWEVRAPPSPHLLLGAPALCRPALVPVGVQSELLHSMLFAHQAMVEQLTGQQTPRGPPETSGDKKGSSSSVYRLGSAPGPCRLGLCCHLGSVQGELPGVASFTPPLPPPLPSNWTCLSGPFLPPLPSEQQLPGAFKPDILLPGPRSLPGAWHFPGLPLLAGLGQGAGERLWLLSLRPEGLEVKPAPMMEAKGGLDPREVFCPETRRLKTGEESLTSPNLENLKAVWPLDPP
As to conditions: protein: recombinant; tags: N-terminal GST; dsDNA, one strand shown. The gist of the method: as §1

For a further assay, the target named is T8, ETS2 (Homo sapiens, UniProt P15036 1-469).
T8 sequence: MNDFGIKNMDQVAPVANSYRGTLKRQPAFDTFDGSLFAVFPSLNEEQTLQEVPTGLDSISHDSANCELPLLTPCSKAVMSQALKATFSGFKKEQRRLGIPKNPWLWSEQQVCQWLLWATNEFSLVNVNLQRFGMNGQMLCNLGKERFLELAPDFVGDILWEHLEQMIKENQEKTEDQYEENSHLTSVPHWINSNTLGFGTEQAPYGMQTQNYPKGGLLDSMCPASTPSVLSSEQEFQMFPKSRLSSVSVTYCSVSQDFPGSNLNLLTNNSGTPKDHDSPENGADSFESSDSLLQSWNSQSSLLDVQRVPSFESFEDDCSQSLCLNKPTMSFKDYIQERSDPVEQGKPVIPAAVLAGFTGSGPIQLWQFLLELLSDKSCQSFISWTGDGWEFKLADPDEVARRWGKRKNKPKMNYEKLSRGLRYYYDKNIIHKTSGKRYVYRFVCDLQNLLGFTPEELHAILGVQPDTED
As to conditions: protein: recombinant; tags: N-terminal GST; dsDNA, one strand shown. The gist of the method:
as §1

The target in the next assay is T9, SPDEF (Homo sapiens, UniProt O95238 1-335).
T9 sequence: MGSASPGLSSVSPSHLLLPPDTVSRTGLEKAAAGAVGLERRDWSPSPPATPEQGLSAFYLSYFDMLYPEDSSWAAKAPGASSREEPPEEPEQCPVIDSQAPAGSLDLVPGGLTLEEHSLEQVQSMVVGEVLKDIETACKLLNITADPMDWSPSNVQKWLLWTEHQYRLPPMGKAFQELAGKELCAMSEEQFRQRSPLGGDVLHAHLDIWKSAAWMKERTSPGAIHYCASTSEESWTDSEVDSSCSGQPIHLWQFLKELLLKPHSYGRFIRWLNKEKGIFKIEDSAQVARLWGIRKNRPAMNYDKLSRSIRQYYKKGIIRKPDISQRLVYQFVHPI
As to conditions: protein: recombinant; tags: N-terminal GST; dsDNA, one strand shown. An outline of the steps:
as §1

Another assay has as its target T10, ETV7 (Homo sapiens, UniProt Q9Y603 1-341).
T10 sequence: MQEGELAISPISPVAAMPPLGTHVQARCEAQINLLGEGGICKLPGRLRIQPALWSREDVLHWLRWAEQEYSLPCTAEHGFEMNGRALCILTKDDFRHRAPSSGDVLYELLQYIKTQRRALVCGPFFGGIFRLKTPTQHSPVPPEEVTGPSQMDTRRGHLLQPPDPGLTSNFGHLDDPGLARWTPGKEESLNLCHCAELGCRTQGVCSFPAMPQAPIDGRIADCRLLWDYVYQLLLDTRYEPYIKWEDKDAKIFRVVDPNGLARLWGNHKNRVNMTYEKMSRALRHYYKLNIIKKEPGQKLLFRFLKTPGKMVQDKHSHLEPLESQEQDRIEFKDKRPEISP
As to conditions: protein: recombinant; tags: N-terminal GST; dsDNA, one strand shown. An outline of the steps:
as §1

Another assay concerns the target T11, ELF5 (Homo sapiens, UniProt Q9UKW6-2 1-255).
T11 sequence: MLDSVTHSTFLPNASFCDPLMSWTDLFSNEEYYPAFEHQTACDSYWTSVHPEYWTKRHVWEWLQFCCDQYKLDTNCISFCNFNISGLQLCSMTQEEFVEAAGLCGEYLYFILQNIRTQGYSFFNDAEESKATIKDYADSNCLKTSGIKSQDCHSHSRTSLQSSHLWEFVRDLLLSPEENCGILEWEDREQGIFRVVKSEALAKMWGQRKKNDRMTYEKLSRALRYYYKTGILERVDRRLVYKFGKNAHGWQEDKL
As to conditions: protein: recombinant; tags: N-terminal GST; dsDNA, one strand shown. An outline of the steps:
as §1

In another assay the target is T12, ETV3 (Homo sapiens, UniProt P41162-2 1-143).
T12 sequence: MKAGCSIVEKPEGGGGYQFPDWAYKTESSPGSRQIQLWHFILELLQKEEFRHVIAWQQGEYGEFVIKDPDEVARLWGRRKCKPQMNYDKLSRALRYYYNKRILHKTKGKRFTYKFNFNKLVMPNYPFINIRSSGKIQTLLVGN
As to conditions: protein: recombinant; tags: N-terminal GST; dsDNA, one strand shown. An outline of the steps: as §1

For the next assay, the target named is ETV6 (Homo sapiens, UniProt P41212 1-452). As to conditions: protein: recombinant; tags: N-terminal GST; dsDNA, one strand shown. An outline of the steps: as §1
ETV6, sequence (P41212 whole entry): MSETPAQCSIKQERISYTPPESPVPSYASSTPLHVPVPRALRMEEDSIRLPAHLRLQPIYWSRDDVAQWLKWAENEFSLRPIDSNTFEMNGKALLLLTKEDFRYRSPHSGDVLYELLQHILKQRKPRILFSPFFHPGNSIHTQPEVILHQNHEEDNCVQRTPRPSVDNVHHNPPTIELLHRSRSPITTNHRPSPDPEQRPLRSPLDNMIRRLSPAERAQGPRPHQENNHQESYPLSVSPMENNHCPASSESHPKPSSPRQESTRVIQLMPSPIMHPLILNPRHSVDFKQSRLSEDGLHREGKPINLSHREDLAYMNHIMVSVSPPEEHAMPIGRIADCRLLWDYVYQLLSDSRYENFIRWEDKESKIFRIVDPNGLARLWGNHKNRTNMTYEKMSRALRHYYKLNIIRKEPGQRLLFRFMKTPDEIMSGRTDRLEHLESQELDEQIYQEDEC

ETV5, sequence (P41161 whole entry): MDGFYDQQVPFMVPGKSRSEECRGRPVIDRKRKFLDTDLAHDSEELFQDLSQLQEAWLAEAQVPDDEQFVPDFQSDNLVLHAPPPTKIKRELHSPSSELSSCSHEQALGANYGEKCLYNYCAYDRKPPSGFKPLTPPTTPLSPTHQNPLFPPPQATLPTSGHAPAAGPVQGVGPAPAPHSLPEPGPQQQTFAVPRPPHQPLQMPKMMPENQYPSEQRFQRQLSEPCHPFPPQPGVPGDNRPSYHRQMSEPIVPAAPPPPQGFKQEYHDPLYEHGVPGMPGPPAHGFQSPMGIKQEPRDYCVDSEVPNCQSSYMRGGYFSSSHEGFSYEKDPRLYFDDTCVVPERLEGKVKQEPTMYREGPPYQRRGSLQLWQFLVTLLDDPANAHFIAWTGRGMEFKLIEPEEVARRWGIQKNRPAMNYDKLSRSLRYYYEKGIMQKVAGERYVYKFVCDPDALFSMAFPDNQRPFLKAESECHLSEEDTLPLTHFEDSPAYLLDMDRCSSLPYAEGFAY
HSF1, sequence (Q00613 whole entry): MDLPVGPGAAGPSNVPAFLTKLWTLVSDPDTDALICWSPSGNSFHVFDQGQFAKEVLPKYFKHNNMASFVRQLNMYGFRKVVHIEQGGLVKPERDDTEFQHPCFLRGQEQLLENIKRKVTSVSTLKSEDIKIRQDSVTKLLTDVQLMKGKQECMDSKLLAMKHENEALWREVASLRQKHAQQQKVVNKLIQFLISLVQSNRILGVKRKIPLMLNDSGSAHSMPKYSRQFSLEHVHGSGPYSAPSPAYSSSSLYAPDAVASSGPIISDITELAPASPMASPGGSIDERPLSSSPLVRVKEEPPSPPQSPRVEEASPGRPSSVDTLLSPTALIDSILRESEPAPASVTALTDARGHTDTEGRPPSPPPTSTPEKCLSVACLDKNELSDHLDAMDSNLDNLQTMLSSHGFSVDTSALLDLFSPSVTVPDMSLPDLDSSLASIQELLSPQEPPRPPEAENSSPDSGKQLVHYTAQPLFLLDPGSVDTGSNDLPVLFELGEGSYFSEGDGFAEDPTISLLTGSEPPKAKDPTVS
CRX, sequence (O43186 whole entry): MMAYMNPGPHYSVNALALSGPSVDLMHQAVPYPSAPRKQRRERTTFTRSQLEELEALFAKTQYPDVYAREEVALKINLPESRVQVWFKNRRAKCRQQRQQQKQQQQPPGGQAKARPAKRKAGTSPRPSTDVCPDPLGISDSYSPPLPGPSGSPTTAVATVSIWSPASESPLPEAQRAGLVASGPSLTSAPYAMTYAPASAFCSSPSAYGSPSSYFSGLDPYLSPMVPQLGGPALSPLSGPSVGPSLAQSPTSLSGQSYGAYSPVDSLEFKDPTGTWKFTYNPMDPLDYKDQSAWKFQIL
ETV1, sequence (P50549 whole entry): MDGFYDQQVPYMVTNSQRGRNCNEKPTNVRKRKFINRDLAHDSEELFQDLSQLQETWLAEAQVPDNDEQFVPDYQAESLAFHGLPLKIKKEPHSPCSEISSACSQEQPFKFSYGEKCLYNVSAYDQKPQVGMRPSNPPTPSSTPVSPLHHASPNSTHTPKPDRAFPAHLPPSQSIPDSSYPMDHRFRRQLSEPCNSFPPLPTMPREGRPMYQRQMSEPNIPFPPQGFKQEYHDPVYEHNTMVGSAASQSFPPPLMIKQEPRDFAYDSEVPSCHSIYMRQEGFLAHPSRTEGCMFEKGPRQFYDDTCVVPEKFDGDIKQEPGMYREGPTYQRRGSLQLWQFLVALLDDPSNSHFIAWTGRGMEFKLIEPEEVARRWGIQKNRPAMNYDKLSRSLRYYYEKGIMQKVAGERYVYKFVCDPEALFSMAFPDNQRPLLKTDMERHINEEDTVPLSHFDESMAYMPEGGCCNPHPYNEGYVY
ELF4, sequence (Q99607 whole entry): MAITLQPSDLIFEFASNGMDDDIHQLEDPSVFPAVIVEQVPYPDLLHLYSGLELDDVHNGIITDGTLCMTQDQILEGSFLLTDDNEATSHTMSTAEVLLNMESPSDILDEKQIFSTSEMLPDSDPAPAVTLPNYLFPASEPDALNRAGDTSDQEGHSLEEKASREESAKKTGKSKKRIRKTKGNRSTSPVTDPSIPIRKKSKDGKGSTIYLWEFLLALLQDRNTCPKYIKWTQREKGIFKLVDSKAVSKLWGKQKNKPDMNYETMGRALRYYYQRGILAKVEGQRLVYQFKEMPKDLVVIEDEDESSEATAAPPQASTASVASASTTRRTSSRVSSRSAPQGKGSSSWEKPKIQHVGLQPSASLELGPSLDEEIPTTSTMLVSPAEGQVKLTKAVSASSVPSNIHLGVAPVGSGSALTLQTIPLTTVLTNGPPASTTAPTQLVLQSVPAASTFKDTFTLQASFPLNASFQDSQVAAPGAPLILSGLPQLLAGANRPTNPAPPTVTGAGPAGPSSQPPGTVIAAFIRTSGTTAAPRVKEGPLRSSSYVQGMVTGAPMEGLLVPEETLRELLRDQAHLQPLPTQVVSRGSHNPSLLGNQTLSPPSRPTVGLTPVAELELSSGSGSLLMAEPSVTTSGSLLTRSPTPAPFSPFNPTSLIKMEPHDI

As to CGATTT, the binding signal was 1.22 fold enrichment (6-mer frequency, TF over GST control) in the assay with FEV; 1.23 fold enrichment (6-mer frequency, TF over GST control) with ETV5; 1.38 fold enrichment (6-mer frequency, TF over GST control) in the assay with HSF1; 1.22 fold enrichment (6-mer frequency, TF over GST control) in the assay with SPIC; 1.19 fold enrichment (6-mer frequency, TF over GST control) with ELF4; 1.14 fold enrichment (6-mer frequency, TF over GST control) in the assay with ELK4. Also, the binding signal is 1.13 fold enrichment (6-mer frequency, TF over GST control) with ETV2; 1.23 fold enrichment (6-mer frequency, TF over GST control) in the assay with ELF3; 1.58 fold enrichment (6-mer frequency, TF over GST control) with CRX; 1.17 fold enrichment (6-mer frequency, TF over GST control) with ETV1; 1.09 fold enrichment (6-mer frequency, TF over GST control) with ERF; 1.17 fold enrichment (6-mer frequency, TF over GST control) with ETV3L. The binding signal with ETS2 is 1.26 fold enrichment (6-mer frequency, TF over GST control); with SPDEF, 1.07 fold enrichment (6-mer frequency, TF over GST control); with ETV7 it was 1.13 fold enrichment (6-mer frequency, TF over GST control); in the assay with ELF5 it was 1.13 fold enrichment (6-mer frequency, TF over GST control); with ETV3 it was 1.18 fold enrichment (6-mer frequency, TF over GST control); with ETV6, 1.22 fold enrichment (6-mer frequency, TF over GST control).

The record behind these values is PMC7862700, “An all-to-all approach to the identification of sequence-specific readers for epigenetic DNA modifications on cytosine”.
